Bioassay records (PubChem BioAssay)
KDM5B inh = KDM5B demethylase inhibition; KDM5B demethylase, FDH-coupled NADH fluorescence (FDH is formaldehyde dehydrogenase); Potency, µM (highest dose often 57.7 µM), most hits filed as inhibitors; 220,000 compounds, 2.6% hits; AID 1347165; active means well fitted inhibition curve with a large enough effect; further: nearly all actives have a fitted effect of over 70% in size
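Coupled FDH/NAD⁺ fluorescence readout. KDM5BΔAP 200 nM final; compound titration, 10 min RT preincubation; substrate mix 12.5 µM H3K4me3, 25 µM 2-OG, 50 µM Fe(II), 100 µM ascorbate, 0.25 mM NAD⁺, 0.25 U/mL FDH; ΔRFU over 30 min.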
Each line names hits and unclear results; the compound was inactive in the other large screens. Many of the other results were omitted from the sample, so hits are more common in it than they were.

CCn1cnc2c1c(=O)n(CC(=O)Nc1ccc(C)c(F)c1)c(=O)n2Cc1ccccc1	none
COc1cc(OC)c2c(C)c(CC(=O)NC3CC(C)(C)NC(C)(C)C3)c(=O)oc2c1	none
COc1ccc(CC(=O)Nc2ccc(=O)n3c2[C@@H]2C[C@@H](CN(C(=O)c4ccc(OC)cc4)C2)C3)cc1	none
COCc1nnc(NC(=O)c2ccc3c(ccn3C)c2)s1	none
Cn1nccc1-c1nccc2c(=O)cc(N3CCOCC3)oc12	KDM5B inh 35.5µM
O=C(NCC(F)(F)F)c1ccc2c(c1)C1(CCN(CC3CC3)C1)CN2Cc1ccccc1 (configuration not stated)	KDM5B inh 20µM
Cc1cnc(N2CC3CCC(C2)N3CC(F)(F)F)s1	KDM5B inh 56µM
O=C(Cc1ccc(Cl)cc1)N1CCN(c2ccccc2O)CC1	none
O=C(Nc1ccc(-c2nnc3n2CCCC3)cc1)C1CC1	none
Cc1cccc(-c2ocnc2C(=O)N2CCN3CCS(=O)(=O)N(C4CC4)C(=O)C3C2)c1 (configuration not stated)	none
Cc1nc2ncccn2c1C(=O)N1CCn2nc(CO)cc2C1	KDM5B inh 32µM
Cc1ccc(C(=O)N2CCn3c(nn(-c4ccc(Cl)cc4)c3=O)C2)cc1	none
Cc1ccccc1C(=O)NC1CCCN(c2cc(-c3ccc(F)cc3)[nH]n2)C1 (configuration not stated)	none
CCc1nn2c(=O)cc(COc3cccc(C)c3)nc2s1	none
Cc1ccccc1-c1cnc2[nH]cc(CC(=O)NC3CC3)c2c1	KDM5B inh 28µM
CC(C(=O)Nc1ccc(C#N)cc1)n1nnc(-c2ccc(F)cc2)n1 (configuration not stated)	none
Cc1ccc(C(=O)O)cc1C	none
COc1ccc(CN(C)S(=O)(=O)c2ccc3c(c2)OCCCO3)cc1	none
O=C(NCCc1ccccc1)c1nc(-c2ccc3[nH]ccc3c2)no1	none
CN(CCC(O)c1ccccc1)C(=O)c1ccc2oc(-c3cccc(F)c3)nc2c1 (configuration not stated)	KDM5B inh 22µM
c1coc(CNCc2cccc3[nH]ccc23)c1	none
C=CCc1c(O)ccc2oc(-c3ccccc3)cc(=O)c12	none
Cc1cnc2c(S(=O)(=O)NCC3CCN(C4CC4)C3)cccc2c1 (configuration not stated)	none
Cc1ccc(Cn2c(SCCC(=O)O)nc3c2c(=O)n(C)c(=O)n3C)cc1	none
COCCN[C@H]1C[C@@H]2c3[nH]c4ccccc4c3C[C@@H](C(=O)OC)N2[C@H](c2ccccc2)C1	KDM5B inh 28.2µM
Oc1cccc(Nc2cnc3ccc(-c4ccc(F)cc4)nn23)c1	none
CCc1cccc(C)c1Nc1c(-c2cccs2)nc2ncccn12	none
CS(=O)(=O)c1ccc(-c2cnc([C@@H]3COCCN3Cc3ccncc3)[nH]2)cc1	none
O=C(c1n[nH]c2ccccc12)N1CCCC1c1nc(CCOCC2CCOCC2)no1 (configuration not stated)	none
O=C(NCCN1CCCC1)c1ccc(-c2ccc(N3CCSCC3)nc2)cc1	KDM5B inh 25.1µM
CCc1ccc(OC(=O)c2ccc(C)cc2)cc1	none
C=C(C)CN1CCN(CCc2ccccc2)CC1	none
Cc1noc(-c2ccccc2Cl)c1C(=O)NCCCCc1ccccc1	none
COc1cccc(C(=O)N2CCCC3(C2)Nc2cccnc2NC3=NCc2ccccc2)c1 (configuration not stated)	KDM5B inh 28.2µM
CCOC(=O)c1cnc2nc(-c3cccnc3)nn2c1C	none
COc1cccc(CN2CCc3nn(C)c(=O)n3CC2)c1OC	none
CCOc1ccc(-c2cc3c(=O)n(CC(=O)NCc4ccccc4)ccn3n2)cc1	none
Cn1cc([C@@H](NC(=O)c2ccc3c(c2)CCCC3)C2CC(O)C2)cn1 (some centres not stated)	none
COc1ccc(C(=O)Nc2ccc(-c3noc([C@@H]4CCCN4C)n3)cn2)cc1	none
Cc1cc(=O)n(CC(=O)Nc2ccc(Br)cc2F)c(N(C)Cc2ccccc2)n1	none
CN(C)c1ccc(-c2nnnn2[C@H]2CO[C@H]3[C@@H]2OC[C@@H]3NS(=O)(=O)c2ccc3ccccc3c2)cc1	KDM5B inh 22µM
O=c1[nH]c(-n2cccc2)c(-c2c(-c3ccccc3)[nH]c3[nH]c(=O)[nH]c(=O)c23)c(=O)[nH]1	none
OC[C@H]1CN(Cc2ccc(-n3ccnc3)cc2)C[C@H]1CN1CCCCC1	none
Cc1ncn[nH]1	none
CC(=O)Nc1cccc(-c2ccc3ncn(-c4cccnc4)c(=O)c3n2)c1	none
O=S(=O)(NCc1ccccc1Cn1cccn1)c1ccccc1C(F)(F)F	none
Cc1ccc(C(=O)N2CCCC3(C2)C(=NC2CCCC2)NC(=O)N3c2cccnc2)cc1 (configuration not stated)	none
CC(C)C(=O)N1CCC2(CC1)CC(N(Cc1ccc(F)cc1)C1CC1)CCO2 (configuration not stated)	none
COc1ccc(C2Cn3nnc(-c4nc(-c5ccc(OC)c(F)c5)no4)c3CO2)cc1 (configuration not stated)	none
Cc1ccc(C(=O)NCc2nnnn2-c2ccc(C)c(C)c2)cc1	none
O=C(Cn1cccc1-c1nc(-c2ccccc2)no1)NC1CCCCC1	none
COc1ccc(Cl)cc1C(=O)NCc1nnc2ccc(-c3ccc(C)c(C)c3)nn12	KDM5B inh 32µM
COc1ccc(C(=O)NC2CCN(CC(=O)NCc3cccc(OC)c3)CC2)cc1	none
